Columns and labels:
Assay in all cases: PBM binding z-score (relative to random genomic background probes); higher = stronger binding; sequences stand for … in GC…GCGATTGACAGCGTAGAATGAAGG
[1] = test system: FXR:RXRa (NR concentration 270 nM, RXRa partner concentration 90 nM)
Method in brief: (§1)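 For binding z-scores, the reference was random background probes on custom Agilent 4×180K protein-binding microarrays. These arrays were incubated 1 h with ligand-free nuclear receptor dimers in PBS pH 7.4, 2% milk, 0.02% Triton X-100, 1 mM DTT, 0.2 mg/mL BSA and 0.4 mg/ml salmon testes DNA. Fluorescence was scanned after antibody detection of each partner (one per run) and regression-normalized.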

[2] = test system: LXRa:RXRa (NR concentration 270 nM, RXRa partner concentration 90 nM)
Method in brief: as §1

[3] = test system: LXRa homodimer (NR concentration 270 nM)
Method in brief: as §1

[4] = test system: LXRb:RXRa (NR concentration 270 nM, RXRa partner concentration 90 nM)
Method in brief: as §1

[5] = test system: LXRb homodimer (NR concentration 270 nM)
Method in brief: as §1

[6] = test system: PPARa:RXRa (NR concentration 270 nM, RXRa partner concentration 90 nM)
Method in brief: as §1

[7] = test system: PPARg:RXRa (NR concentration 180 nM, RXRa partner concentration 90 nM)
Method in brief: as §1

[8] = test system: PPARg:RXRa 270nM:90nM, anti-RXR (NR concentration 270 nM, RXRa partner concentration 90 nM)
Method in brief: as §1

[9] = test system: PPARg:RXRa 30nM:10nM, anti-RXR (NR concentration 30 nM, RXRa partner concentration 10 nM)
Method in brief: as §1

[10] = test system: PPARg:RXRa 90nM:30nM, anti-RXR (NR concentration 90 nM, RXRa partner concentration 30 nM)
Method in brief: as §1

[11] = test system: PPARg:RXRa DBDmut IVT, anti-RXR (DBD mutation: RXRa K156A/R161A, NR concentration 270 nM, RXRa partner concentration 90 nM)
Method in brief: as §1

[12] = test system: PPARg:RXRa IVT, anti-PPARg (NR concentration 270 nM, RXRa partner concentration 90 nM)
Method in brief: as §1

[13] = test system: PPARg DBDmut:RXRa IVT, anti-PPARg (DBD mutation: PPARg1 K132A/R137A, NR concentration 270 nM, RXRa partner concentration 90 nM)
Method in brief: as §1

[14] = test system: PPARg DBDmut IVT, anti-PPARg (DBD mutation: PPARg1 K132A/R137A, NR concentration 270 nM)
Method in brief: as §1

[15] = test system: PPARg homodimer (NR concentration 180 nM)
Method in brief: as §1

[16] = test system: PXR:RXRa (NR concentration 270 nM, RXRa partner concentration 90 nM)
Method in brief: as §1

[17] = test system: PXR homodimer (NR concentration 270 nM)
Method in brief: as §1

[18] = test system: RARa:RXR (NR concentration 270 nM, RXRa partner concentration 90 nM)
Method in brief: as §1

[19] = test system: RARa homodimer (NR concentration 270 nM)
Method in brief: as §1

[20] = test system: RARb:RXRa (NR concentration 270 nM, RXRa partner concentration 90 nM)
Method in brief: as §1

Row | Sequence | PBM binding z-score [1] | PBM binding z-score [2] | PBM binding z-score [3] | PBM binding z-score [4] | PBM binding z-score [5] | PBM binding z-score [6] | PBM binding z-score [7] | PBM binding z-score [8] | PBM binding z-score [9] | PBM binding z-score [10] | PBM binding z-score [11] | PBM binding z-score [12] | PBM binding z-score [13] | PBM binding z-score [14] | PBM binding z-score [15] | PBM binding z-score [16] | PBM binding z-score [17] | PBM binding z-score [18] | PBM binding z-score [19] | PBM binding z-score [20]
1 | CCTTACGGGTCAAGGTTATAGCACGGGTGGTACG | 5.23 | 3.73 | 0.318 | 2.98 | 0.019 | 5.02 | 4.65 | 4.69 | 2.06 | 3.64 | 1.93 | 3.57 | 0.0487 | -0.257 | 1.58 | 3.2 | 0.367 | 4.01 | 0.705 | 4.13
2 | GCTAGCATGCCATTTGGGTCACTCAATGACGGGC | 0.122 | -0.0732 | -0.46 | 0.0644 | -0.628 | 1.05 | 0.819 | 0.752 | -0.349 | 0.397 | 0.671 | 1.3 | 0.0302 | -0.739 | -0.305 | 0.247 | -0.745 | 0.851 | -0.41 | 1
3 | ATCTCTAGGTAACCAAGTTCAGTAAATGCCGAAC | 0.686 | 1.04 | 1.15 | 1.1 | 0.894 | 1.29 | 0.842 | 1.1 | 0.556 | 0.989 | 3.43 | 2.97 | 1.54 | 2.29 | 1.32 | 2.05 | 1.79 | 1.07 | 0.775 | 1.2
4 | AGTCAATGTTCACTAGGTAACGTAAGATTCAGCT | -0.318 | -0.205 | -0.143 | -0.121 | -0.147 | 0.363 | 0.656 | 0.368 | 0.15 | 0.302 | 1.92 | 2.92 | 1.08 | 0.776 | 0.288 | -0.0899 | -0.202 | -0.181 | -0.0197 | 0.143
5 | CAAACTAGGTCAAGAGGTCAAAGTACGCTTCCCG | 7.11 | 6.18 | 5.74 | 5.71 | 2.26 | 6.64 | 10 | 8.3 | 7.25 | 8.63 | 8.34 | 8.65 | 3.41 | 3.08 | 4.62 | 6.26 | 3.22 | 7.37 | 3.18 | 5.45
6 | ATCTCTAGCTAACCAAGTTCAGTGAATGCCGAAC | -0.0786 | 0.353 | 0.78 | 0.261 | 0.798 | -0.0272 | -0.107 | -0.251 | -0.294 | -0.0743 | -0.58 | -0.0463 | 0.368 | 0.475 | 0.651 | 1.32 | 1.49 | 0.181 | 0.128 | 0.746
7 | ACAGACAGGTGAGTGAAGGTGACTCAGCTGGACG | 0.162 | -0.00172 | -0.654 | -0.308 | -0.35 | 0.592 | 0.8 | 0.28 | -0.492 | -0.01 | 0.718 | 1.24 | 0.42 | -0.00311 | -0.248 | -0.0313 | -0.405 | 0.49 | 0.0445 | 0.935
8 | CCTACTGGGCCCTTCAGAGGTCATTGATCATATG | 2.3 | 3.83 | 5.02 | 3.34 | 0.134 | 3.32 | 0.503 | 1.95 | 0.162 | 0.866 | 0.668 | 1.66 | -0.729 | -0.628 | 3.64 | 4.97 | 1.92 | 4.84 | 0.707 | 2.58
9 | CCGACTGGGGCAGAATGGTTACCATACCATCCGG | -0.449 | -0.782 | -0.449 | -0.838 | -1.2 | -0.355 | 0.778 | -0.289 | -0.329 | -0.35 | 1.42 | 0.943 | -0.354 | -1.29 | 0.0556 | -1.05 | -0.973 | -0.83 | -0.164 | 0.0446
10 | ATACCCAGGTGATCGTGAGGTCGTTGATACTAAC | 1.37 | 1.07 | 0.85 | 1.07 | -0.141 | 1.35 | 0.596 | 0.875 | -0.0532 | 0.317 | -0.291 | 1.1 | 0.599 | 0.838 | 0.843 | 2.35 | 1.32 | 1.95 | -0.274 | 0.914
11 | GGAACGAAGGCATTCGAGTTGATAGCATGGCGAT | -0.551 | -0.66 | -0.692 | -1.09 | -1.23 | -1.8 | 0.416 | -0.825 | -0.794 | -0.901 | -0.318 | -0.69 | -0.596 | -0.862 | -1.41 | -0.315 | -0.602 | -0.623 | -0.628 | -0.659
12 | CCTTACGGGTCACCCCAGGTTATAGCATCGGAGT | 5.74 | 6.63 | 1.25 | 4.43 | -0.027 | 5.01 | 4.23 | 4.51 | 1.22 | 3.1 | 1.58 | 3.6 | 0.299 | -0.0802 | 2.12 | 5.4 | 0.158 | 4.43 | 0.572 | 3.79
13 | CCTATTAGTTGACCATAACGGCAACCGAAGCTCG | 0.455 | 0.697 | 0.909 | 0.584 | 0.966 | 0.199 | 0.702 | 0.486 | 0.219 | 0.318 | 0.934 | 0.243 | 0.836 | 1.13 | 2.08 | 0.499 | 1.25 | 0.72 | 2.49 | 0.584
